The source made the active and inactive calls. How the source made its calls: active means hit-call score of the fitted dose curve at least 0.9, where 1 is the maximum; inactive means score below 0.9.
Legend:
Details in all cases: mRNA level, 48 h; actives raise or lower the signal
[1] = read-out: ABC Transporter (ABCC2), ABCC2 (gene 1244); experiment: LTEA_HepaRG_ABCC2: Life Technologies and Expression Analysis (LTEA) Assay for ABC Transporter (ABCC2) using HepaRG (AID 2283464)
Outline: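 qRT-PCR (TaqMan, Fluidigm array) read-out of ABCC2 mRNA, normalized to three housekeeping genes. Differentiated HepaRG cells were treated 48 h in serum-free induction medium with 8-point half-log series from 100 uM in 0.5% DMSO; curves fitted bidirectionally relative to DMSO.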

[2] = read-out: Broad substrate specificity ATP-binding cassette transporter ABCG2 (Homo sapiens) (UniProt Q9UNQ0); experiment: LTEA_HepaRG_ABCG2: Life Technologies and Expression Analysis (LTEA) Assay for ABC Transporter (ABCG2) using HepaRG (AID 2283465)
Outline: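 Read-out is ABCG2 mRNA induction or loss quantified by qRT-PCR after 48 h chemical treatment of human HepaRG cells, normalized to three housekeeping genes. Concentrations reached 100 uM top in half-log steps; fitting was bidirectional against 0.5% DMSO.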

[3] = read-out: ATP-citrate lyase (ACLY), ACLY (gene 47); experiment: LTEA_HepaRG_ACLY: Life Technologies and Expression Analysis (LTEA) Assay for ATP-citrate lyase (ACLY) using HepaRG (AID 2283466)
Outline: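 HepaRG, 48 h exposure, 8-pt half-log dilutions (top 100 uM), 0.5% DMSO. Readout: ACLY mRNA, TaqMan qRT-PCR, housekeeping-normalized (ACTB/GAPDH/POLR2A). Bidirectional curve fit vs DMSO.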

[4] = read-out: Peroxisomal acyl-coenzyme A oxidase 1 (ACOX1) gene, ACOX1 (gene 51); experiment: LTEA_HepaRG_ACOX1: Life Technologies and Expression Analysis (LTEA) Assay for Peroxisomal acyl-coenzyme A oxidase 1 (ACOX1) gene using HepaRG (AID 2283467)
Outline: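 Measured by qRT-PCR against three housekeeping genes: ACOX1 transcript change in human HepaRG cells after 48 h dosing. Concentrations ran up to 100 uM in half-log steps. Curves were fitted bidirectionally relative to 0.5% DMSO.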

[5] = read-out: Alkaline Phosphatase, Placental (ALPP) gene, ALPP (gene 250); experiment: LTEA_HepaRG_ALPP: Life Technologies and Expression Analysis (LTEA) Assay for Alkaline Phosphatase, Placental (ALPP) gene using HepaRG (AID 2283468)
Outline: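 qRT-PCR readout of ALPP mRNA (Fluidigm TaqMan), normalized to ACTB/GAPDH/POLR2A, after 48 h chemical exposure of HepaRG cells; 8-point half-log series, top 100 uM, 0.5% DMSO vehicle. Bidirectional curve fit versus DMSO baseline.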

[6] = read-out: Bcl-2 (BAD) gene, BAD (gene 572); experiment: LTEA_HepaRG_BAD: Life Technologies and Expression Analysis (LTEA) Assay for Bcl-2 (BAD) gene using HepaRG (AID 2283469)
Outline: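 BAD transcript change, measured by qRT-PCR against three housekeeping genes and fitted in both directions relative to 0.5% DMSO, after 48 h chemical treatment of human HepaRG liver cells at concentrations up to 100 uM.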

[7] = read-out: Bcl-2 (BAX) gene, BAX (gene 581); experiment: LTEA_HepaRG_BAX: Life Technologies and Expression Analysis (LTEA) Assay for Bcl-2 (BAX) gene using HepaRG (AID 2283470)
Outline: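 Differentiated human HepaRG cells, plated 48 h then switched to serum-free induction medium, were exposed 48 h to 8 half-log concentrations up to 100 uM in 0.5% DMSO; BAX mRNA measured by qRT-PCR, normalized to ACTB, GAPDH, POLR2A.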

[8] = read-out: adenosine kinase (ADK) gene, ADK (gene 132); experiment: LTEA_HepaRG_ADK: Life Technologies and Expression Analysis (LTEA) Assay for adenosine kinase (ADK) gene using HepaRG (AID 2283471)
Outline: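 Read-out is ADK transcript level measured by qRT-PCR and normalised to three housekeeping genes. Cells are human HepaRG, dosed for 48 h at up to 100 uM in 0.5% DMSO. Gain or loss of signal is fitted against DMSO controls.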

[9] = read-out: Alpha-fetoprotein (AFP) gene, AFP (gene 174); experiment: LTEA_HepaRG_AFP: Life Technologies and Expression Analysis (LTEA) Assay for Alpha-fetoprotein (AFP) gene using HepaRG (AID 2283472)
Outline: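 Human HepaRG cells plated 48 h, then switched to serum-free induction medium and exposed in duplicate for 48 h to 8-point half-log series from 100 uM in 0.5% DMSO. AFP mRNA by qRT-PCR, normalized to ACTB, GAPDH, POLR2A; bidirectional fit versus DMSO.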

BCL2L11 (gene 10018) = experiment: LTEA_HepaRG_BCL2L11: Life Technologies and Expression Analysis (LTEA) Assay for Bcl-2 (BCL2L11) gene using HepaRG (AID 2283473)
Outline: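 HepaRG, 48 h exposure, 8-pt half-log series from 100 uM in 0.5% DMSO, duplicates; qRT-PCR (Fluidigm TaqMan) for BCL2L11, housekeeping-normalized; bidirectional curve fit relative to DMSO baseline.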

[10] = read-out: Apolipoprotein A-V (APOA5) gene, APOA5 (gene 116519); experiment: LTEA_HepaRG_APOA5: Life Technologies and Expression Analysis (LTEA) Assay for Apolipoprotein A-V (APOA5) gene using HepaRG (AID 2283474)
Outline: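 HepaRG, 48 h chemical exposure in serum-free induction medium, 8-pt half-log series (top 100 uM), 0.5% DMSO vehicle, duplicates. Readout: APOA5 mRNA by qRT-PCR, housekeeping-normalized; bidirectional fit vs DMSO baseline.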

[11] = read-out: Bcl-2 (BID) gene, BID (gene 637); experiment: LTEA_HepaRG_BID: Life Technologies and Expression Analysis (LTEA) Assay for Bcl-2 (BID) gene using HepaRG (AID 2283476)
Outline: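 Differentiated HepaRG cells in serum-free induction medium were exposed in duplicate for 48 h to eight half-log concentrations up to 100 uM in 0.5% DMSO. BID mRNA was quantified by qRT-PCR, normalized to ACTB, GAPDH and POLR2A.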

Caspase-3 (Homo sapiens) = Caspase-3 (Homo sapiens) (UniProt P42574); experiment: LTEA_HepaRG_CASP3: Life Technologies and Expression Analysis (LTEA) Assay for cysteine-aspartic acid protease (CASP3) using HepaRG (AID 2283477)
Outline: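 HepaRG, 48 h exposure, 8 conc. (top 100 uM, half-log steps, duplicate), 0.5% DMSO vehicle; qRT-PCR of CASP3 transcript, housekeeping-normalised (ACTB/GAPDH/POLR2A); bidirectional curve fit vs DMSO baseline.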

[12] = read-out: Cytochrome P450 (CYP24A1), CYP24A1 (gene 1591); experiment: LTEA_HepaRG_CYP24A1: Life Technologies and Expression Analysis (LTEA) Assay for Cytochrome P450 (CYP24A1) using HepaRG (AID 2283478)
Outline: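 qRT-PCR read-out: CYP24A1 transcript levels normalized to three housekeeping genes, bidirectional curve fits against 0.5% DMSO baseline. Human HepaRG cells treated 48 h with chemicals at eight concentrations from 100 uM in half-log steps.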

[13] = read-out: Cytochrome P450 (CYP1A2), CYP1A2 (gene 1544); experiment: LTEA_HepaRG_CYP1A2: Life Technologies and Expression Analysis (LTEA) Assay for Cytochrome P450 (CYP1A2) using HepaRG (AID 2283479)
Outline: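 HepaRG, 48 h exposure, top 100 uM, half-log 8-pt, 0.5% DMSO vehicle, duplicates. Readout: TaqMan qRT-PCR of CYP1A2 mRNA, housekeeping-normalized (ACTB/GAPDH/POLR2A). Gain/loss fit relative to DMSO baseline.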

[14] = read-out: cysteine-aspartic acid protease (CASP8), CASP8 (gene 841); experiment: LTEA_HepaRG_CASP8: Life Technologies and Expression Analysis (LTEA) Assay for cysteine-aspartic acid protease (CASP8) using HepaRG (AID 2283480)
Outline: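 HepaRG, 48 h exposure, duplicate wells; 8 conc, half-log from 100 uM, 0.5% DMSO. Serum-free induction medium. CASP8 mRNA by TaqMan qRT-PCR, norm. ACTB/GAPDH/POLR2A; gain/loss fitted vs DMSO.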

[15] = read-out: Cytochrome P450 (CYP2B6), CYP2B6 (gene 1555); experiment: LTEA_HepaRG_CYP2B6: Life Technologies and Expression Analysis (LTEA) Assay for Cytochrome P450 (CYP2B6) using HepaRG (AID 2283481)
Outline: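 Read-out is CYP2B6 mRNA by TaqMan qRT-PCR, normalized to three housekeeping genes and fitted bidirectionally against 0.5% DMSO baseline. Human HepaRG cells received test chemicals for 48 h, top concentration 100 uM, half-log dilutions.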

[16] = read-out: Cytochrome P450 2C19 (Homo sapiens) (UniProt P33261); experiment: LTEA_HepaRG_CYP2C19: Life Technologies and Expression Analysis (LTEA) Assay for CYP2C19 using HepaRG (AID 2283482)
Outline: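 HepaRG, 48 h chemical exposure, 8-pt half-log series from 100 uM in 0.5% DMSO, duplicates. Readout: CYP2C19 mRNA by TaqMan qRT-PCR, housekeeping-normalized. Bidirectional fit vs DMSO baseline; phenobarbital 1mM as induction control.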

CYP2C8 (gene 1558) = experiment: LTEA_HepaRG_CYP2C8: Life Technologies and Expression Analysis (LTEA) Assay for CYP2C8 using HepaRG (AID 2283483)
Outline: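 CYP2C8 mRNA induction or loss, by qRT-PCR normalized to ACTB/GAPDH/POLR2A, is read in HepaRG cells after 48 h treatment. Concentrations run from 100 uM down in half-log dilutions, with 0.5% DMSO as vehicle and baseline.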

Measured: outcome

Broad substrate specificity ATP-binding cassette transporter ABCG2 (Homo sapiens), sequence (Q9UNQ0 whole entry, looked up): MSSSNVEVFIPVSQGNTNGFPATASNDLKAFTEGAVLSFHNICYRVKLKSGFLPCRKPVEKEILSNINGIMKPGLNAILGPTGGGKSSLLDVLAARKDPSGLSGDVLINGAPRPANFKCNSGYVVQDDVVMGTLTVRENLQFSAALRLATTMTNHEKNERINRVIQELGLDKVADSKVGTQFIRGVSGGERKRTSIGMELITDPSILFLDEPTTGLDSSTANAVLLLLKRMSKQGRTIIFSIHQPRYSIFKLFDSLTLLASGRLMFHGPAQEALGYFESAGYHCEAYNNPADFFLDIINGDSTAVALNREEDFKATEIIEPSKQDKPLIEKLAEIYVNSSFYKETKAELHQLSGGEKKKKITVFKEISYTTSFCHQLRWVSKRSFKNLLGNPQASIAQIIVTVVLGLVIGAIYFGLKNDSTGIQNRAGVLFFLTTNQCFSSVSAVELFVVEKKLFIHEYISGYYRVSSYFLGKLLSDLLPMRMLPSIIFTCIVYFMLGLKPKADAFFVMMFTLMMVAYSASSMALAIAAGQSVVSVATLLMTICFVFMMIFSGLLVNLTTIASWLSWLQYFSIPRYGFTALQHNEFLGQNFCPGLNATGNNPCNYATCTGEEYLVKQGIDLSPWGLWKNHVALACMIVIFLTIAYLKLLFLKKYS
Caspase-3 (Homo sapiens), sequence (P42574 whole entry, looked up): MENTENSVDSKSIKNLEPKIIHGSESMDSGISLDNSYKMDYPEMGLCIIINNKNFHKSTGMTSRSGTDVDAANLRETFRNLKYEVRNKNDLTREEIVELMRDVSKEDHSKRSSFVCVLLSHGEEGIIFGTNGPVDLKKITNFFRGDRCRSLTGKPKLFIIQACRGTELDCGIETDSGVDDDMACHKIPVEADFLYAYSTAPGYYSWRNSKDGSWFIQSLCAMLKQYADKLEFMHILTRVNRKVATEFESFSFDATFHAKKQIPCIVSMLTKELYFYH
Cytochrome P450 2C19 (Homo sapiens), sequence (P33261 whole entry, looked up): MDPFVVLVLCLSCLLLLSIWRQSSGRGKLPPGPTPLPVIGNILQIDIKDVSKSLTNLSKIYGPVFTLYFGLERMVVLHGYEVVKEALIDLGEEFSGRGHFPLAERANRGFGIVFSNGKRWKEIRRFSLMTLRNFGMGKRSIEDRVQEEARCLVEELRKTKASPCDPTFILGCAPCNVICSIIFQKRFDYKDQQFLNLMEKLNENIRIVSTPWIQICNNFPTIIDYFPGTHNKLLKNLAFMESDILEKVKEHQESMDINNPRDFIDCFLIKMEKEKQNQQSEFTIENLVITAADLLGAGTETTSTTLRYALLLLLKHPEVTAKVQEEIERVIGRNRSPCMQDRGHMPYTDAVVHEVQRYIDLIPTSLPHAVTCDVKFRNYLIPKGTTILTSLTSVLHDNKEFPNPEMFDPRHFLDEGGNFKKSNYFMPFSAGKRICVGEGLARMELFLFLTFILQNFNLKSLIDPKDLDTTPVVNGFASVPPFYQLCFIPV

OC[C@H]1O[C@@H]2O[C@H]3[C@H](O)[C@@H](O)[C@@H](O[C@H]4[C@H](O)[C@@H](O)[C@@H](O[C@H]5[C@H](O)[C@@H](O)[C@@H](O[C@H]6[C@H](O)[C@@H](O)[C@@H](O[C@H]7[C@H](O)[C@@H](O)[C@@H](O[C@H]1[C@H](O)[C@H]2O)O[C@@H]7CO)O[C@@H]6CO)O[C@@H]5CO)O[C@@H]4CO)O[C@@H]3CO
inactive: all assays above

Cc1ncc([C@@H](CCCCCCc2ccc3c(n2)NCCC3)CC(=O)O)cn1
not listed: [16]
inactive: all other assays above

CCOC(N)=O
not listed: [16]
inactive: all other assays above

CCCCCCCCN(C)C
not listed: [16]
inactive: all other assays above

Reference: PubChem BioAssay (EPA / NIEHS)
